Bioassay records from PubChem BioAssay.
TIM10 inh: inhibits growth of TIM10 yeast strain; S. cerevisiae TIM10 strain growth, BacTiter-Glo luminescence, 24 h; inhibition, % at 10 µM; hit rate 1.4% among 330,000; AID 463195;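 active means inhibition of 40% or more at the single tested concentration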;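 further: wild-type TIM10 isogenic control strain grown at permissive 25 °C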
tim23-1 inh: inhibits growth of tim23-1 mutant yeast. S. cerevisiae tim23-1 growth, BacTiter-Glo luminescence, 24 h. inhibition, % at 20 µM. hit rate 1.3% among 330,000. AID 463212;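 active means growth inhibition of the mutant yeast at or above 50%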;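 further: temperature-sensitive mutant grown at 25 °C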
tim10-1 inh: inhibits growth of tim10-1 mutant yeast; S. cerevisiae tim10-1 ts strain growth, BacTiter-Glo, 24 h; hit rate 2.2% among 330,000; inhibition, % at 20 µM;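 active means inhibition of at least 40%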;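 further: mutant grown at 25 °C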
PfHsp90 set2: inhibits growth of yeast expressing Plasmodium falciparum Hsp90; S. cerevisiae expressing PfHsp90, BacTiter-Glo ATP, 48 h; yeast lacking PDR1 and PDR3 efflux regulators; inhibition, % at 9.4 µM; hit rate 0.32% among 310,000; AID 504621;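 active means every replicate shows inhibition above about 80%, whatever the replicate mean, limit read from the data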
NALP3 yeast inh: NALP3 inhibition in yeast. AID 2825. inhibition, % at 10 µM. Yeast reconstituted NLRP3/ASC/caspase-1, beta-gal luminescence, 24 h. hit rate 0.39% among 330,000;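 active means inhibition of 50% or more; inactive means inhibition below 50%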
NALP1 yeast inh: NALP1 inhibition. S. cerevisiae NALP1/ASC/caspase-1 growth, X-gal OD620, 72 h. hit rate 0.61% among 280,000. inhibition, % at 10 µM; in the data active means inhibition mostly above about 24%, no sharp cut-off; inactive means mostly below about 32%
TIM10 conf: confirmation of TIM10 yeast growth inhibitors; shares compounds with TIM10 inh; S. cerevisiae tim10 strain growth, BacTiter-Glo luminescence, 24 h; inhibition, % at 10 µM; hit rate 63% among 4,600; AID 463215;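 active means inhibition of yeast growth at or above a set limit in either of two replicates at 10 µM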; further: this counterscreen used the strain with wild-type TIM10
Numbers stand for hits; – = inactive; · = no result given. Most compounds without a hit are left out; they make up all but 4.1% or so of the library.

SMILES	TIM10 inh	tim23-1 inh	tim10-1 inh	PfHsp90 set2	NALP3 yeast inh	NALP1 yeast inh	TIM10 conf
Cc1ccc(C2=NS(=O)(=O)N(C)C(C(=O)NC3CCCC3)=C2)cc1	–	–	–	–	–	–	·
O=C(CNc1cccc(C(F)(F)F)c1)Nc1cccc(S(=O)(=O)N2CCCC2)c1	–	–	–	·	–	·	·
Fc1ccc(Nc2nc(N/N=C/c3ccco3)nc(N3CCCCC3)n2)cc1	40	–	–	–	–	–	–
Cc1noc(C)c1COc1ccc(C(=O)OCc2nnc(-c3ccc(Cl)cc3)o2)cc1	42.7	–	–	–	–	–	37.2
CC(=O)NS(=O)(=O)c1ccc(NC(=O)c2cccc3ccccc23)cc1	–	–	–	–	–	·	·
Cc1cc(Br)ccc1NC(=O)CN(C)C(=O)Cn1c(=O)cnc2ccccc21	–	–	–	–	–	–	·
O=[N+]([O-])c1cc(Cl)cc(/C=N\Nc2ccccn2)c1O	41.4	–	–	·	–	–	–
CC(=O)Nc1ccc(S(=O)(=O)N2CCC(C(N)=O)(N3CCCCC3)CC2)cc1	–	–	–	–	–	–	·
COc1ccc(N2CCN(C(=O)COC(=O)CCc3ccccc3)CC2)cc1	–	–	–	–	–	·	·
C[C@H](C(=O)NCc1ccccc1)C(=O)c1ccccc1	–	–	–	–	–	–	·
C=CC[N+](C)(C)CCN1C(=O)C2C(c3ccccc3)C=CC(c3ccccc3)C2C1=O (stereo not given)	–	–	–	–	–	–	·
CCOC(=O)N/N=C/c1ccccc1OCc1ccc(Cl)cc1	44.4	–	–	–	–	–	32.9
CC(=O)c1cccc(NC(=S)NC(=O)c2ccccc2Cl)c1	–	–	–	–	–	–	·
COc1ccc(CCN(C)C(=O)CSc2nc3ccccc3c(=O)n2CC2CCCO2)cc1OC (stereo not given)	·	·	·	–	·	·	·
CC(=O)c1cccc(NC(=O)CN2C(=O)NC(C)(C)C2=O)c1	–	–	–	–	–	·	·
CCOc1ccc(CC(=O)Nc2ccc(S(=O)(=O)N3CCCC3)cc2)cc1	–	–	–	–	–	–	·
c1ccc(-c2csc(Nc3cccnc3)n2)cc1	41.6	–	–	–	–	–	–
O=C(CCNS(=O)(=O)c1ccccc1F)OCc1ccccc1Cl	–	–	–	·	–	·	·
COC(=O)c1cnc(N)s1	·	·	·	–	·	·	·
CCOC(=O)N1CCN(C(=O)CN(C2CCCCC2)S(=O)(=O)c2c(C)cc(C)cc2C)CC1	41	–	–	·	–	–	–
C[n+]1c2n(c3ccccc31)N=C(c1ccc(Cl)cc1)CS2	41	–	–	–	–	–	44
Cc1ccccc1Cn1c(C)nc2ccc([N+](=O)[O-])cc2c1=O	–	–	–	–	–	–	·
c1ccc(CN2CCN(C(c3ccccc3)c3ccccc3)CC2)cc1	–	–	–	–	–	–	·
O=C(N/N=C/c1ccccn1)c1cc(-c2ccc3ccccc3c2)n[nH]1	60.2	–	–	–	–	–	–
S=C(Nc1ccccc1)Nc1cc(Cl)ccc1Oc1ccccc1	47.5	–	–	–	–	·	–
SMILES	TIM10 inh	tim23-1 inh	tim10-1 inh	PfHsp90 set2	NALP3 yeast inh	NALP1 yeast inh	TIM10 conf
CCn1c(C)nc([N+](=O)[O-])c1Sc1ccc(F)cc1	–	–	–	–	–	–	·
CCOC(=O)C1=C(C)N(C)C(=S)NC1c1cccc(Cl)c1Cl (stereo not given)	48	–	–	–	–	–	–
NNC(=S)Nc1ccc(C(F)(F)F)cc1Cl	43.6	–	–	–	–	–	–
NC(=O)CC[C@H](NC(=O)OCc1ccccc1)C(=O)OCc1ccc(Cl)cc1	45.5	–	–	–	–	–	–
Cc1cc(Oc2nnnn2-c2ccccc2)ccc1Cl	40	–	–	·	–	–	30
O=C(/C=C/c1ccc(Cl)cc1)NC(=S)Nc1ccccc1C(=O)O	42.9	–	–	–	–	·	31.5
COc1ccc(Cn2cccc(NC(=O)Nc3cccc(OC)c3)c2=O)cc1	–	–	–	–	–	·	·
O=C(Nc1cc(Cl)ccc1N1CCOCC1)c1ccc(Br)o1	–	–	–	–	–	–	·
